Out of some 5,500 compounds screened, about 2,000 (36%) were called active. Inconclusive results (about 18%) are left out. Rule as the data show it: active = normalized growth mostly below about 0.91 (no sharp cut-off); inconclusive = no clear call, values can overlap the other calls; inactive = mostly above about 0.92. Some of the results follow.
Assay: chemical genetic growth profiling, strain panel (AID 1159580);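 also: tested at 20 µM; growth read once vehicle control cultures reached saturation at 30 °C; 1 = growth at the plate median or of vehicle wells; lower values mean less growth of the strain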
Settings: S. cerevisiae deletion strains, growth OD

Measured: normalized growth

CC(=O)c1cc(CC=C(C)C)c(O)c(CC=C(C)C)c1
active: locus YBR021W, strain FUR4, stronger effect = lower value 1.42 [resistant] | locus YDR162C, strain NBP2, stronger effect = lower value 0.665 | locus YHR030C, strain SLT2, stronger effect = lower value 0.878
inactive: locus YAL013W, strain DEP1, stronger effect = lower value 0.924 | locus YAL021C, strain ccr4, stronger effect = lower value 1 | locus YAL026C, strain drs2, stronger effect = lower value 1.01 | locus YAL030W, strain snc1, stronger effect = lower value 1.01 | locus YBL061C, strain skt5, stronger effect = lower value 1 | locus YBR009C, strain hhf1, stronger effect = lower value 1 | locus YBR023C, strain chs3, stronger effect = lower value 1 | locus YBR171W, strain sec66, stronger effect = lower value 1.01 | locus YBR229C, strain ROT2, stronger effect = lower value 0.989 | locus YBR231C, strain swc5, stronger effect = lower value 1 | locus YBR279W, strain paf1, stronger effect = lower value 1.02 | locus YCL011C, strain gbp2, stronger effect = lower value 1.01 | locus YCL016C, strain dcc1, stronger effect = lower value 1.01 | locus YCL029C, strain bik1, stronger effect = lower value 0.96 | locus YCL061C, strain MRC1, stronger effect = lower value 1.01 | locus YCL069W, strain vba3, stronger effect = lower value 1 | locus YCR088W, strain abp1, stronger effect = lower value 1 | locus YDL005C, strain med2, stronger effect = lower value 1.02 | locus YDL035C, strain GPR1, stronger effect = lower value 0.947 | locus YDL040C, strain nat1, stronger effect = lower value 1.01 | locus YDL074C, strain BRE1, stronger effect = lower value 0.797 | locus YDL101C, strain DUN1, stronger effect = lower value 0.945 | locus YDL134C, strain PPH21, stronger effect = lower value 0.987 | locus YDL185W, strain tfp1, stronger effect = lower value 0.927 | locus YDL192W, strain arf1, stronger effect = lower value 0.919 | locus YDR001C, strain nth1, stronger effect = lower value 1 | locus YDR069C, strain doa4, stronger effect = lower value 1 | locus YDR101C, strain arx1, stronger effect = lower value 0.969 | locus YDR137W, strain rgp1, stronger effect = lower value 0.939 | locus YDR150W, strain NUM1, stronger effect = lower value 0.969 | locus YDR159W, strain sac3, stronger effect = lower value 1.02 | locus YDR195W, strain ref2 1.06 | locus YDR297W, strain sur2, stronger effect = lower value 1.01 | locus YDR318W, strain mcm21, stronger effect = lower value 0.971 | locus YDR334W, strain swr1, stronger effect = lower value 1.01 | locus YDR335W, strain msn5, stronger effect = lower value 1.02 | locus YDR388W, stronger effect = lower value 0.977 | locus YDR392W, strain spt3, stronger effect = lower value 0.977 | locus YDR502C, strain sam2, stronger effect = lower value 0.955 | locus YEL003W, strain gim4, stronger effect = lower value 1.01 | locus YEL037C, strain rad23, stronger effect = lower value 1 | locus YEL061C, strain CIN8 (second series), stronger effect = lower value 1.01 | locus YEL061C, strain CIN8, stronger effect = lower value 0.989 | locus YER015W, strain faa2, stronger effect = lower value 1 | locus YER016W, strain bim1, stronger effect = lower value 1.01 | locus YER110C, stronger effect = lower value 0.966 | locus YER111C, strain swi4, stronger effect = lower value 1.02 | locus YER155C, strain BEM2 (second series), stronger effect = lower value 1.03 | locus YER155C, strain BEM2, stronger effect = lower value 1 | locus YER167W, strain BCK2, stronger effect = lower value 0.992 | locus YFR010W, strain ubp6, stronger effect = lower value 1.01 | locus YGL078C, strain dbp3, stronger effect = lower value 0.984 | locus YGL086W, strain mad1, stronger effect = lower value 0.953 | locus YGL167C, strain pmr1, stronger effect = lower value 0.987 | locus YGL173C, strain kem1, stronger effect = lower value 1.01 | locus YGL227W, strain vid30, stronger effect = lower value 1.01 | locus YGL240W, strain doc1, stronger effect = lower value 1.03 | locus YGL248W, strain PDE1, stronger effect = lower value 0.93 | locus YGL253W, strain hxk2, stronger effect = lower value 1.01 | locus YGR078C, strain PAC10, stronger effect = lower value 0.922 | locus YGR135W, strain pre9, stronger effect = lower value 0.978 | locus YGR252W, strain gcn5, stronger effect = lower value 0.921 | locus YHR013C, strain ard1, stronger effect = lower value 1.06 | locus YHR027C, strain rpn1, stronger effect = lower value 1 | locus YHR079C, strain IRE1 (second series), stronger effect = lower value 0.97 | locus YHR094C, strain hxt1, stronger effect = lower value 0.982 | locus YHR129C, strain ARP1, stronger effect = lower value 0.97 | locus YHR142W, strain chs7, stronger effect = lower value 0.995 | locus YHR200W, strain rpn10, stronger effect = lower value 0.963 | locus YIL066C, strain RNR3, stronger effect = lower value 0.965 | locus YIL073C, strain SPO22, stronger effect = lower value 0.846 | locus YIL125W, strain kgd1, stronger effect = lower value 0.984 | locus YIR030C, strain dcg1, stronger effect = lower value 0.98 | locus YJL092W, strain hpr5, stronger effect = lower value 1.01 | locus YJL095W, strain BCK1 (second series), stronger effect = lower value 1.01 | locus YJL095W, strain BCK1, stronger effect = lower value 0.9 | locus YJL115W, strain asf1, stronger effect = lower value 1.02 | locus YJL129C, strain trk1, stronger effect = lower value 0.974 | locus YJL134W, strain LCB3, stronger effect = lower value 0.983 | locus YJL154C, strain vps35, stronger effect = lower value 1.02 | locus YJL164C, strain tpk1, stronger effect = lower value 0.999 | locus YJL166W, strain qcr8, stronger effect = lower value 1.02 | locus YJL168C, strain set2, stronger effect = lower value 0.984

From PubChem BioAssay AID1159580 (chemical genetic matrix, 2015)
